According to PubChem BioAssay (NCATS):
Results filed as inconclusive are left out. Activity calls are given as the source filed them. Unless noted, calls come from the whole dose curve; as a rule, active = well fitted curve in the direction sought with a large enough effect; inconclusive = small, poorly fitted or top-dose-only effect, or another doubt; inactive = no such curve, though single readings can be large; an effect the other way counts as inactive or inconclusive.

Legend:
[1] = qHTS to identify inhibitors of the type 1 interferon - major histocompatibility complex class I in skeletal muscle: primary screen against the NCATS Pharmaceutical Collection (AID 1347407); conditions: human skeletal muscle cells, IFN-b-induced MHC-I HiBiT luminescence, 24 h; series mostly up to 92.2 µM;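 note: luminescence of HiBiT knocked into endogenous HLA-B as interferon-induced MHC class I level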
In short: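 Cells were seeded with 4 ng/ml IFN-beta, incubated 1 h, then dosed with compounds over eight 1:5 steps up to 46 uM final. After 24 h at 37 C, HiBiT lytic reagent was added and luminescence read after 10 min lysis in the dark.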

[2] = target: Protein phosphatase 1D (Homo sapiens) (UniProt O15297); test: RapidFire Mass Spectrometry qHTS Assay for Modulators of WT P53-Induced Phosphatase 1 (WIP1) (AID 1347424); conditions: WIP1 dephosphorylation of phosphopeptide, RapidFire MS; series mostly up to 128 µM;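 note: amount of dephosphorylated VEPPL-S-QETFS peptide product formed by WIP1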
In short: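 Mass-spectrometric measurement of dephosphorylated peptide after a 5 min room-temperature reaction of 10 nM WIP1 with 2 uM phosphopeptide, following 1 h compound preincubation in 30 mM MgCl2 buffer.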

[3] = Primary qHTS for inhibitors of SARS-S pseudo-typed particle cell entry (AID 1479145; calls by dose curve; note: nearly all actives have a fitted effect of over 45% in size); conditions: SARS-S pseudotyped particle cell entry, luciferase reporter; series mostly up to 57.1 µM
[4] = Primary qHTS for Huh7 cytotoxicity: counterscreen for inhibitors of MERS-S pseudotyped particle cell entry (AID 1479147; calls by dose curve); conditions: cell viability read-out; series mostly up to 57.1 µM
[5] = Primary qHTS for Vero E6 cytotoxicity: counterscreen for inhibitors of SARS-S pseudo-typed particle cell entry (AID 1479150; calls by dose curve); conditions: cell viability; series mostly up to 57.1 µM
[6] = Primary qHTS for inhibitors of La Crosse Virus (LACV) - induced cell death in SH-SY5Y cells (AID 1508616); conditions: SH-SY5Y LACV cytopathicity rescue, ATP luminescence, 6 d; series mostly up to 9.63 µM;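 note: top concentration of the series differs between compounds; higher means more rescue of cells from virus-induced death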
In short: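 SH-SY5Y, 6000 cells/well; cpd via pin tool in DMSO; LACV 0.01 MOI; 6 d 37C 5% CO2; ATPLite, 5 min RT; luminescence normalized to ±virus DMSO controls.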

[7] = qHTS to identify inhibitors of the type 1 interferon - major histocompatibility complex class I in skeletal muscle: primary screen against the NCATS LOPAC collection (AID 1347405); conditions: iHSKM muscle cells, IFN-b-induced MHC-I HiBiT luminescence, 24 h; series mostly up to 45.9 µM;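 note: human myoblasts with HiBiT tag on endogenous HLA-B stimulated by IFN-beta; lytic HiBiT luminescence reporting HLA-B protein level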
In short: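 First, engineered myoblasts carrying HLA-B-HiBiT were seeded in medium lacking dexamethasone with 4 ng/ml IFN-beta. After 1 hr, compounds were pinned in (top 46 uM final, 7 points). After 24 hrs at 37 C, luminescence was measured following 10 min lysis.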

[8] = qHTS for inhibitors of adenylyl cyclases using a fission yeast platform: a pilot screen against the NCATS LOPAC library (AID 1347410); conditions: S. pombe CHP2027, fbp1-GFP fluorescence, 18 h; series mostly up to 57.5 µM
In short: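 Growth medium went into the plates first, then compounds were pinned (final up to 57 µM), then CHP2027 yeast were added. Plates were incubated overnight (18 h) at 30C in the dark, and GFP was measured by laser scanning cytometry.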

[9] = target: Calcium and integrin-binding protein 1 (Homo sapiens) (UniProt Q99828); test: Validation qHTS for Identification of Calcium Integrin Binding protein 1 (CIB1) Competitor (AID 1508618); conditions: CIB1-GST / FITC-alphaIIb peptide fluorescence polarization; series mostly up to 114 µM
In short: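 Fluorescence polarization with 1 uM CIB1-GST and 100 nM FITC-alphaIIb peptide in HEPES pH 7.4, NaCl, 5 mM CaCl2, Tween20. Compounds at up to 114 uM final, preincubated with protein 15 min; read after 15 min more at RT.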

[10] = Primary qHTS for inhibitors of MERS-S pseudo-typed particle cell entry (AID 1479149; calls by dose curve; note: nearly all actives have a fitted effect of over 60% in size); conditions: MERS-S pseudotyped particle entry, luciferase; series mostly up to 57.1 µM
[11] = target: Calcium and integrin-binding protein 1 (Homo sapiens) (UniProt Q99828); test: Primary qHTS for Identification of Calcium Integrin Binding Protein 1 (CIB1) Competitor (AID 1508620); conditions: CIB1-GST / FITC-alphaIIb peptide fluorescence polarization; series mostly up to 57.7 µM;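 note: GST tagged CIB1 binding a fluorescein labelled alphaIIb integrin peptide tracer; top concentration of the series differs between compounds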
In short: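 Fluorescence polarization competition: CIB1-GST (1 uM final) preincubated with compound 15 min at room temperature, then FITC-labeled alphaIIb peptide (100 nM final) added for another 15 min. Polarization read at Ex 480/Em 540.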

[12] = Counterscreen qHTS for small molecule stabilizers of the endoplasmic reticulum resident proteome: GLuc-NoTag assay (AID 1508627); conditions: Gaussia luciferase NoTag secretion counterscreen, luminescence, thapsigargin 100 nM for final 4 h; series mostly up to 76.4 µM; note: potency is the fitted concentration of half-maximal effect
In short: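 Secreted GLuc lacking the SERCaMP modification is measured in SH-SY5Y cells exposed to compound for 19 h and then to thapsigargin (100 nM, 4 h) to deplete ER calcium; hits retested at 11 concentrations, up to 76.6 uM.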

[13] = Confirmatory qHTS for small molecule stabilizers of the endoplasmic reticulum resident proteome: Secreted ER Calcium Modulated Protein (SERCaMP) assay (AID 1508628); conditions: SERCaMP secreted luciferase ER calcium/proteostasis reporter; series mostly up to 76.3 µM; note: nearly all actives have a fitted effect of over 40% in size; note: potency is the fitted concentration of half-maximal effect
In short: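 Reporter secretion upon ER calcium depletion (100 nM thapsigargin, 4 h, 37C) is measured as medium luminescence with coelenterazine, after 16 h compound pretreatment of SH-SY5Y-GLuc-SERCaMP cells; primary at three concentrations up to 38.3 uM, follow-up at 11 (up to 76.6 uM).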

[14] = target: Protein phosphatase 1D (Homo sapiens) (UniProt O15297); test: Rhodamine-PBP qHTS Assay for Modulators of WT P53-Induced Phosphatase 1 (WIP1) (AID 1347425); conditions: recombinant WIP1, Rhodamine-PBP phosphate fluorescence, real-time; series mostly up to 116 µM
In short: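 WIP1 (5 nM final) was preincubated with compound for 1 hour at room temperature. It then dephosphorylated 10 uM VEPPL-pS-QETFS peptide in Tris-HCl pH 7.5 with 30 mM MgCl2. Released Pi was detected by 10 uM Rh-PBP fluorescence (ex 525/em 598 nm) read at 1-min intervals for 11 min, as delta f1 - f0.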

Measured: Potency

Sequence of Protein phosphatase 1D (Homo sapiens) (O15297 whole entry, looked up): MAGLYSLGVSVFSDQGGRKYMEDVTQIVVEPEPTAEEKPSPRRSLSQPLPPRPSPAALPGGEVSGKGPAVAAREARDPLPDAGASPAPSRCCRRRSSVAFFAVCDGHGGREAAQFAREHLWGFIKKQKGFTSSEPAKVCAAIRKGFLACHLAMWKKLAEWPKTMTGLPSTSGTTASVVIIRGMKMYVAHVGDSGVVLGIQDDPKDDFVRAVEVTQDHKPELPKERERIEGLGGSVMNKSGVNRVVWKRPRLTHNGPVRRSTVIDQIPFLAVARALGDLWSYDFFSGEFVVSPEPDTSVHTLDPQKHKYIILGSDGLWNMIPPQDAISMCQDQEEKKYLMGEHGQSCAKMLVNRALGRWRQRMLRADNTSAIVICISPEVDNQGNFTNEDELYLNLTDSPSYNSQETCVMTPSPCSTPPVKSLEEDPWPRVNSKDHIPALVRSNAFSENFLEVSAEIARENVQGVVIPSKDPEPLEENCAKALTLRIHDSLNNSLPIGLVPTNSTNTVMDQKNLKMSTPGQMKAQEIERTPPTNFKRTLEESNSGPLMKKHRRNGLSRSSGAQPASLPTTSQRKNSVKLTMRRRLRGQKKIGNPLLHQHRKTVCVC
Sequence of Calcium and integrin-binding protein 1 (Homo sapiens) (Q99828 whole entry, looked up): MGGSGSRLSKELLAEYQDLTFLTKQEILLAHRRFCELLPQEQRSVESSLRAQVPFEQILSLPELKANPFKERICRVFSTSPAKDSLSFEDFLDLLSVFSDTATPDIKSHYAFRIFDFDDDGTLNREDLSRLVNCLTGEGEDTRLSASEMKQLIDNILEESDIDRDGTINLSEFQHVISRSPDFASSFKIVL

O=[N+]([O-])c1ccc([As](=O)(O)O)cc1
inactive: [1] | [2] | [3] | [4] | [5] | [6]

CC(C)Oc1cccnc1N(C)C1CCN(Cc2ccccc2)CC1
inactive: [7] | [8] | [6] | [9]

CCCN(CCC)[C@@H]1CCc2ccc(O)cc2C1
inactive: [7] | [8] | [6] | [9]

COC(=O)c1cncn1C(C)c1ccccc1 (stereo not drawn)
inactive: [1] | [2] | [3] | [4] | [10] | [5] | [6] | [11]

CNCCc1ccc(O)c(O)c1
active: [12] 11.2 µM | [13] 39.8 µM
inactive: [7] | [8] | [9]

CCCCCCCCc1ccc(O)cc1
inactive: [1] | [2] | [6]

Nc1c(Cl)c(Cl)c(Cl)c(Cl)c1Cl
inactive: [1] | [2] | [14] | [6] | [11] | [12] | [13]

c1ccc2sc(C3(N4CCCCC4)CCCCC3)cc2c1
inactive: [7] | [8] | [9]

Cc1cc(O)ccc1Cl
inactive: [1] | [2] | [3] | [4] | [10] | [5] | [6] | [11]

NC(=NCCC[C@H](N)C(=O)O)N[N+](=O)[O-]
inactive: [7] | [8] | [6] | [9]

S=C(NC1CCCCC1)N1CCC(c2cnc[nH]2)CC1
inactive: [7] | [8] | [6] | [9] | [11]

CC[N+]1(CCOC(=O)C(O)(c2ccccc2)c2ccccc2)CCCCC1
inactive: [1] | [2] | [3] | [4] | [10] | [5] | [6] | [11]

CC(C)NCC(O)c1ccc([N+](=O)[O-])cc1 (stereo not drawn)
inactive: [1] | [2] | [6]
